This is one part of a sample in which hits are shown more often than they occur.
IMPase inh = cell-permeable inhibitors of inositol monophosphatase (IMPase); AID 901; 120,000 tested, under 10 active; inhibition (IP1 accumulation), % at 46.1 µM; CHO-M1 cells, IP1 accumulation, HTRF TR-FRET ratio; active means well fitted curve in the direction sought with a large enough effect in the signal ratio, not every such curve was filed as active; inconclusive means small, poorly fitted or top-dose-only effect, or a change in a side signal; inactive means no such curve, though single readings can be large or run the other way; the % refers to the signal ratio;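 further: cells stimulated with carbachol in lithium chloride buffer; plate controls were DMSO basal wells for no effect and reference inhibitor wells for full effect; higher means more IMPase inhibition seen as more IP1 and lower FRET ratio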
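Measured: the HTRF emission ratio (665/620 nm) plus the 620 nm donor channel, each fitted to the Hill equation to give AC50. Cells were CHO-M1 given compounds up to 46 uM and a 30 min carbachol stimulation at 37C.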
15-hLO-2 inh = inhibitors of human 15-lipoxygenase 2 (ALOX15B); O15296; purified 15hLO-2, xylenol orange hydroperoxide absorbance; Potency, µM (titrated, usually from 57.1 µM), for the others: top-dose activity change, negative = inhibition, usual class: inhibitors; hit rate 0.56% among 110,000; AID 881; further: potency means the concentration at half of the fitted maximal effect; nearly all actives have a fitted effect of over 60% in size
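Purified human 15hLO-2 (50 nM) preincubated 15 min with compound, then 45 uM arachidonic acid for 90 min at RT in 25 mM Hepes pH 7.5, 0.01% Triton X-100. Hydroperoxide detected by Fe-xylenol orange; 573/405 nm absorbance ratio.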
ALOX12 inhib = 12-hLO (ALOX12) enzyme inhibition; P18054; purified 12-hLO, xylenol orange hydroperoxide absorbance; Potency, µM (top dose mostly 57.1 µM), for inactives: at the highest dose activity change, negative = inhibition, most hits filed as inhibitors; hit rate 0.12% among 150,000; AID 1452; further: potency means the concentration at half of the fitted maximal effect; nearly all actives have a fitted effect of over 55% in size
Target sequence (P18054 whole entry, looked up): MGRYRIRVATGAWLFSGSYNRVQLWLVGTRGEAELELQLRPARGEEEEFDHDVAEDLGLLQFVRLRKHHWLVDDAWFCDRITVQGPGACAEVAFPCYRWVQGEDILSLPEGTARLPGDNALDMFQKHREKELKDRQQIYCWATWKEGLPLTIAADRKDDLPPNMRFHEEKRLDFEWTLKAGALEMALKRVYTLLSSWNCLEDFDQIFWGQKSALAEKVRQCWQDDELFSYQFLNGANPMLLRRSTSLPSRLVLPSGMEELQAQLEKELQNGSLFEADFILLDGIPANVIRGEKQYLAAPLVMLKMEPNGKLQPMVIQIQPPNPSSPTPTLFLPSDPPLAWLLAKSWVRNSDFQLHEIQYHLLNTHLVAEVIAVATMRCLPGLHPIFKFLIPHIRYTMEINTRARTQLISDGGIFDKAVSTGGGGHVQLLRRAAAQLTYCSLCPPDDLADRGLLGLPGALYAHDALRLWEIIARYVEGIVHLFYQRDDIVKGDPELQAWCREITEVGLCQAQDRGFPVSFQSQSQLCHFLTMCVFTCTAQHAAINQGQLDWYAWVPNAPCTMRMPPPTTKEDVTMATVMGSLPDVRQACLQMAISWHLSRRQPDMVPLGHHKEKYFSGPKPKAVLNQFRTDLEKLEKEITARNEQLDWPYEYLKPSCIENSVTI
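Purified human 12hLO (150 nM), preincubated 15 min with compound, then 40 uM arachidonic acid for 30 min, room temperature, Hepes pH 7.0 with 0.01% Triton X-100. Hydroperoxide detected by ferrous iron/xylenol orange; 573/405 nm absorbance ratio gives reaction progress.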
PNC inhibitor = blocks assembly of the perinucleolar compartment; PC3M PTB-GFP, PNC prevalence imaging, 16 h; hits give low values; activity change (PNC), negative = inhibition, % at 10 µM; hit rate 3.1% among 140,000; AID 2417;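 active means readout at or below -70, meaning at least 70% loss of cells showing the perinucleolar compartment, a nuclear body marking cancer cells; inconclusive means readout between -30 and a set limit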;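 further: plate controls were DMSO wells for no effect and camptothecin positive control wells for full effect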
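Compounds are pinned in duplicate onto adhered PC3M cells stably expressing GFP-tagged PTB and incubated 16 h at 37 C. Cells are then fixed, nuclei stained with Hoechst, and PNC-positive cells counted.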
IMPase Li cell = membrane-permeable IMPase blocker, potentiated with lithium; CHO-M1 cells, IP1 TR-FRET (IP-One), carbachol + lithium; hit rate 0.35% among 210,000; AID 1457; Potency, µM (highest dose often 59.4 µM), for inactives: at the highest dose activity, negative = IMPase inhibition, actives largely listed as inhibitors;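 further: IP1 builds up when IMPase is blocked and the TR-FRET signal falls; potency means the concentration at half of the fitted maximal effect; plate controls were basal vehicle for no effect and high inhibitor control for full effect; nearly all actives have a fitted effect of over 50% in size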
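Readout is a homogeneous TR-FRET IP1 immunoassay (Ex 320, Em 665 and 620), where raised cytosolic IP1 lowers signal. Cells were CHO-M1 treated 30 min at 37C with test compounds plus a little lithium; AC50 values came from Hill-equation fitting.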
* marks the source's active call; other numbers are inactive results; ? = inconclusive; . = no result given; [ ] = another dose, or the depositor's remark. Unless noted, the call rests on the fitted dose curve; in most records, active means well fitted curve in the direction sought with a large enough effect; inconclusive means small, poorly fitted or top-dose-only effect, or another doubt; inactive means no such curve, though single readings can be large; an effect the other way counts as inactive or inconclusive. Unless noted, on the % scale 0 is the no-effect control and ±100 the full control effect.

SMILES	IMPase inh	15-hLO-2 inh	ALOX12 inhib	PNC inhibitor	IMPase Li cell
COC(=O)C[C@H](NC(=O)[C@H](C)NC(=O)[C@@H](NC(=O)OCc1ccccc1)C(C)C)C(=O)CF	.	.	.	.	-7.4%
COC(=O)c1ccc(C2/C(=C(/O)c3ccc(OC)cc3)C(=O)C(=O)N2c2cc(C)on2)cc1 (stereo not given)	-6.9	13.5%	-11.4%	?	10µM*
C[C@H]1[C@H](C)CC[C@]2(C(=O)O)CC[C@]3(C)C(=CC[C@H]4[C@]3(C)C[C@@H](O)C3[C@](C)(CO)[C@H](O)[C@@H](O)C[C@]34C)[C@H]12 (stereo not given in full)	.	.	.	.	-0.9%
CN(C)c1ncc2nc(-c3cc(F)cc(F)c3)c(=O)n(C[C@H]3CCCO3)c2n1	.	1.7%	.	.	3.0%
CC/C=C/C#N	.	8.0%	0.6%	.	-13.0%
CCN(CC)CCCCNC(=O)c1ccc(Cc2nc3ccccc3[nH]2)cc1	.	.	5.3%	.	.
Nc1cccc(S(=O)(=O)O)c1	.	-13.4%	3.4%	.	14.7%
Cc1ccc(-c2csc(N(C)C(=O)c3c(C)nn(-c4ccccc4)c3Cl)n2)cc1	-2.3[1.84 µM]	-18.0%[11.4 µM]	3.5%	-98.7*	28.6%[38.3 µM]
O=C(Nc1cccc(-c2nc3ncccc3o2)c1)c1sc2cc(Cl)ccc2c1Cl	-0.8	-27.3%	-5.2%	?	11.2µM*
COc1ccc(NC2CC(=O)N(C(C)C)C2=O)cc1 (stereo not given)	4.6	-3.9%	-16.0%	?	24.0%[38.3 µM]
O=C(CSc1nnc(-c2ccco2)n1Cc1ccco1)NCc1ccccc1	2.2	-5.6%	2.6%	-94.2*	23.9%[38.3 µM]
CC(C)Oc1cccc(C(=O)NC(=S)Nc2ccccc2)c1	.	.	?	-101.1*	-2.2%
CC(Sc1nc(-c2ccc(F)cc2)cs1)C(=O)Nc1ccc(Cl)cn1 (stereo not given)	.	.	-1.5%	-100.0*	13.2%
COCCn1c(=O)c(-c2ccc(Cl)cc2)nc2cnc(Nc3ccccc3)nc21	.	-5.6%	.	.	-4.1%
CC(=O)c1ccc(-n2nnnc2SCC(=O)N2CCc3ccccc3C2)cc1	3.4	.	4.8%	-81.5*	-0.5%
COc1cc(/C=C2/C(=O)NN(c3ccc(Cl)cc3)C2=O)ccc1OC(=O)c1ccco1	.	.	?	19.2	0.1%
CCN1CCN(Cc2c(O)ccc3c(=O)c(Oc4ccccc4C(C)C)c(C(F)(F)F)oc23)CC1	-2.3	.	.	.	.
COC(=O)C1=C(C(=O)OC)[C@@H]2N(Cc3ccccc3)c3ccccc3[C@@]23C[C@@H](C(=O)OC)N(C(=O)c2ccco2)C3=N1	.	.	-1.6%[11.4 µM]	.	1.3%
Cc1cc2c(ncn2C)c(NS(=O)(=O)c2ccccc2Cl)c1C	-2.8[1.84 µM]	8.6%[11.4 µM]	2.2%	-83.5*	55.5%[38.3 µM]
CC1=CC(c2ccccc2)n2nc(N3C(=O)c4ccccc4C3=O)nc2N1 (stereo not given)	-2.3	-7.0%	-2.6%	-4.9	20.0%[38.3 µM]
O=C(c1cccs1)N(Cc1nc2sc3c(c2c(=O)[nH]1)CCCC3)C1CCCC1	-5.9	-7.1%	-19.3%	-92.2*	2.9%[38.3 µM]
C[C@@H](CN1c2ccccc2Sc2ccccc21)N(C)C	14.7[20.6 µM]	-23.9%[25.6 µM]	-0.2%[25.6 µM]	.	24.2%
CCOC(=O)c1c(-c2ccccc2)oc2ccc(O)c(CN3CCN(C)CC3)c12	.	.	2.9%	-113.8*	2.9%
CC(/C=C/c1ccccc1)=N\Nc1nc(-c2ccccc2)cs1	-0.8	-26.6%	-11.8%	-85.3*	8.5%
COc1ccc(N=c2scc(-c3ccc(S(=O)(=O)N4CCOCC4)cc3)n2CCCO)cc1	6.8	.	-0.3%	-100.0*	8.9%
CCOc1ccccc1NC(=O)CSc1nnnn1Cc1ccccc1	-4.5	0.5%	-10.1%	-81.8*	27.0%[38.3 µM]
CC(=O)c1ccc(N2C(=O)[C@@H]3C(C(=O)CCN4C(=O)c5ccccc5C4=O)=NN[C@@H]3C2=O)cc1	.	.	-1.5%	-108.4*	-3.5%
COC(=O)c1cccc(S(=O)(=O)N2CCC(NC(=O)Nc3cccc(F)c3)CC2)c1	13.6	-3.7%	-12.8%	-98.2*	.
CCN(C(=O)/C=C/c1ccc2c(c1)OCO2)c1ccccc1	.	.	-4.7%	-83.6*	2.0%
